Screens (PubChem)
HCV inh = blocks hepatitis C virus | Potency, µM (highest dose often 41.8 µM), inactives show top-dose activity change, negative = inhibition, actives largely listed as inhibitors | hit rate 3.4% among 340,000 | AID 651820 | Huh7.5.1 HCVcc-Cre infection, luciferase reporter, 44 h; further: potency means the concentration at half of the fitted maximal effect
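HCVcc-Cre virus at an moi near 0.5 was added right after compound to cells cultured 4 h from seeding (1,000 cells/well). Luciferase activity was determined 44 h later, 15 min after substrate addition at RT.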
MARV entry inh = Marburg virus entry inhibition; Marburg virus pseudotyped entry inhibition, cell reporter; Potency, µM (doses to about 37.8 µM), inactives show at the highest dose activity change, negative = inhibition, usual class: inhibitors; hit rate 1.8% among 300,000; AID 540276; calls by dose curve; tested in HEK293 cells; further: potency means the concentration at half of the fitted maximal effect
HCMV inh = inhibitors of human cytomegalovirus | HFF cells, HCMV-luciferase reporter, 72 h; active compounds read low | activity change, negative = inhibition, % at 57.5 µM | hit rate 4.5% among 410,000 | AID 1259415; in the data active means activity change below about -60%; inconclusive means no clear call, values can overlap the other calls; inactive means above about -39%
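Two-dose cell screen: HFF monolayers treated with compounds and infected with luciferase-expressing HCMV at 1 PFU/cell, 72 h at 37C, then lysed for luciferase measurement.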
Pf growth 48h = P. falciparum growth inhibition at 48 hours (one generation). AID 504832. Potency, µM (series often up to 28.7 µM), for inactives: at the top dose activity change, negative = inhibition, actives largely listed as inhibitors. P. falciparum luciferase growth in erythrocytes, 48 h. hit rate 5.9% among 310,000; further: potency means the concentration at half of the fitted maximal effect
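Read-out is firefly luciferase luminescence from an integrated reporter in P. falciparum, so falling signal marks reduced parasite growth. Infected erythrocytes were at 2% hematocrit and 0.1% parasitemia (final) in Albumax-supplemented RPMI 1640.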
Lassa entry inh = inhibitors of Lassa virus binding or cell entry; AID 540256; hit rate 1.2% among 300,000; Potency, µM (highest dose often 37.9 µM), for the others: at the top dose activity change, negative = inhibition, most hits filed as inhibitors; Lassa virus pseudotype entry inhibition, cell reporter; calls by dose curve; tested in HEK293 cells; further: potency means the concentration at half of the fitted maximal effect; nearly all actives have a fitted effect of over 50% in size
Pf growth 96h = inhibits malaria parasite growth, 96 h; hit rate 6.9% among 320,000; Potency, µM (titrated, usually from 28.7 µM), inactives show at the highest dose activity change, negative = inhibition, most hits filed as inhibitors; P. falciparum luciferase reporter growth, 96 h; AID 504834; further: potency means the concentration at half of the fitted maximal effect
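Erythrocytes infected with luciferase-expressing P. falciparum were dispensed at 2% hematocrit and 0.05% parasitemia (final), then incubated with compounds 96 hours at 37 C in 5% CO2. Luminescence after detection reagent addition reported growth.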
* marks the source's active call; other numbers are inactive results; ? = inconclusive; · = no result shown; [ ] = remark or other dose. Hits are enriched below; roughly 14% of the tested compounds scored in any of these assays. Unless noted, the call rests on the fitted dose curve; in most records, active means well fitted inhibition curve with a large enough effect; inconclusive means small, poorly fitted or top-dose-only effect, or another doubt; inactive means no such curve, though single readings can be large or run the other way. On the % scale 0 is the no-effect control and ±100 the full control effect.

SMILES	HCV inh	MARV entry inh	HCMV inh	Pf growth 48h	Lassa entry inh	Pf growth 96h
O=[N+]([O-])c1cccc(/C=N/Nc2nc(N3CCOCC3)nc(N3CCOCC3)n2)c1	-3.4%	?	-92.6*	-24.4%	-1.4%	70.2%
COc1ccc(-n2nnnc2C(c2cccs2)N2CCC(n3c(=O)[nH]c4ccccc43)CC2)cc1 (stereo not given)	·	·	-32.9	·	·	·
Cc1ccc(S(=O)(=O)N2C[C@H]3[C@H]4C(=O)N(C)C(=O)[C@H]4CC(=O)[C@H]3[C@@H]2c2ccccc2Cl)cc1	·	·	-3.6	·	·	·
Cc1nc(NC(=O)c2ccccc2)sc1-c1csc(N)n1	?	?	?	1.85µM*	3.6%	-2.1%
CCOc1ccc(N2CC(NC(=O)c3ccc(S(=O)(=O)N4CCCC4)cc3)CC2=O)cc1 (stereo not given)	·	·	-32.9	·	1.5%[46.1 µM]	·
Cc1cccc(C)c1NC(=O)C1(C)CCc2nc3ccccc3n21 (stereo not given)	·	·	-13.2	·	·	·
Cc1ccc([N+](=O)[O-])cc1Nc1nc(N2CCOCC2)nc(N2CCOCC2)n1	-5.9%	?	-69.6*	?	20.6%[46.1 µM]	?
C=C(C)COc1ccc2c(C)c(CC(=O)N3C[C@H]4C[C@@H](C3)c3cccc(=O)n3C4)c(=O)oc2c1C	43.8%	·	?	?	·	11.7µM*
Cc1ccccc1N(C(=O)c1snc(C(N)=O)c1N)C(C(=O)NC1CCCCC1)c1ccc(O)cc1 (stereo not given)	10µM*	?	-33.4	?	11.2µM*	?
OC(CN1CCN(c2ccccc2Cl)CC1)c1ccccc1 (stereo not given)	-10.5%	?	21.6	?	-26.5%[46.1 µM]	?
O=C1/C(=C/c2ccccc2Cl)N2CCC1CC2	-18.7%	·	-66.8*	0.0%	·	-12.7%
Cc1ccc(OCC(=O)Nc2c(Cl)ccc3nsnc23)cc1C	·	-9.7%[46.1 µM]	2.4	·	-1.5%[46.1 µM]	·
Cc1cccc(NC(=S)NC2CCCCC2)n1	-16.9%	0.0%[46.1 µM]	?	5.22µM*	6.9%	-16.9%
COc1ccc2[nH]c(C)c(CCNCc3cc(OC)c4c(c3)OCO4)c2c1	?	·	-16.8	7.38µM*	·	?
CC1CC2(O)c3no[n+]([O-])c3CCC2N1O (stereo not given)	9.5%	5.7%	-6.4	12.9%	-3.8%	10.4µM*
COc1ccccc1NC(=O)CSCc1cc(=O)c2cccc(Cl)c2[nH]1	·	·	23.6	·	-21.7%[46.1 µM]	·
OCCNc1nc2ccccc2n1CCN1CCCCC1	12.7%	7.6%	-15.8	-5.6%	11.8%	-18.7%
COc1ccccc1-n1c(SCC(=O)Nc2ccc3c(c2)OCO3)nc2c(c1=O)SCC2	-14.5%	-5.1%	-28.5	?	?	0.7%
Cc1onc(-c2ccccc2)c1CNS(=O)(=O)c1cccc(Br)c1	-6.4%	?	-73.0*	13.7%	-10.1%	18.5%
Cc1cc2occ(CC(=O)N(C)CC(=O)Nc3ccccc3C(F)(F)F)c2cc1C	4.9%	·	-17.7	-21.7%	·	-12.9%
COc1ccc(-c2nc3scc(CCNS(=O)(=O)c4ccc(F)c(C(F)(F)F)c4)n3n2)cc1OC	·	·	-31.2	·	-19.7%[46.1 µM]	·
COc1cc(C(=O)Nc2cccc(-c3nc4ccccc4o3)c2C)cc(OC)c1OC	22.4%	10.3%	3.9	-10.2%	19.5%	-14.8%
CCN(CC)CC(O)c1ccc(C2CCCC2)cc1 (stereo not given)	?	?	-18.8	10.4µM*	?	13.1µM*
Cc1ccc(C)c(CNC(=O)c2ccc3c(c2)nc2n3CCCCC2)c1	·	·	-23.0	·	7.94µM*	·
Cc1ccc(S(=O)(=O)CCC(=O)Nc2ccc3c(c2)OCO3)cc1	3.3%	-14.0%	-6.1	-6.2%	?	-23.7%
CC(C)NCC(O)COC1C2CC3CC(C2)CC1C3 (stereo not given)	27.9%	21.1%[46.1 µM]	-25.3	8.28µM*	-6.9%[46.1 µM]	4.0%
Cc1ccc(N(C(=O)c2csnn2)C(C(=O)NC2CCCCC2)c2ccco2)cc1 (stereo not given)	-8.8%	?	-61.5*	?	?	23.4%
CCOC(=O)c1ccc2c(c1)N(CC(=O)N(C)c1ccccc1)C(=O)c1ccccc1S2	·	·	24.6	·	-26.2%[46.1 µM]	·
CCOC(=O)C(Cc1ccccc1)C(=O)NCc1ccccc1 (stereo not given)	12.2%	0.0%	-5.9	20.8%	11.2%	3.29µM*
CC(C)(C)OC(=O)NCCCC[C@@H](C(=O)N1CCN(C(=O)OC(C)(C)C)CC1)n1cc(CCC(=O)O)nn1	22.1%	·	13.4	25.4%	·	38.5%
